# Screening results: PubChem BioAssay, National Center for Advancing Translational Sciences (NCATS)
# A selection: hits, their analogues and other compounds. The true share with any hit is near 6%.
# D1 antagonist – human D1 dopamine receptor antagonism. P21728. HEK293 TREx D1 cells, calcium flux, dopamine EC80; hits give low values. activity change, negative = inhibition, % at 10 µM. 360,000 compounds, 3.2% hits. AID 504652; in the data active = activity change below about -30%
#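 Compound effects on dopamine-evoked calcium signalling were measured in tetracycline-induced HEK293 Trex D1 cells. Dopamine at EC80 followed a 180 s compound pre-read, and fluorescence was tracked kinetically for 180 s more.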
# D1 ag – activates the human D1 dopamine receptor; 360,000 compounds, 1% hits; HEK293 T-REx D1 cells, calcium flux, agonist mode; activation, % at 2 µM; in the data active = activation above about 30%
#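 Tetracycline-induced HEK293 TREx D1 cells, force-coupled to calcium signalling, were dye-loaded with a no-wash calcium kit. Compound was pin-added after a 10 s baseline. Fluorescence was read kinetically at 1 cycle/s for 180 s, with calcium rises flagged as agonism.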
# D3 ag – D3 dopamine receptor (human) agonism; P35462; D3R DiscoveRx beta-arrestin cells, luminescence, 90 min; max activation, %; 410,000 compounds, 0.58% hits; in the data active = max activation above about 30%
# Target sequence (P35462 whole entry, looked up): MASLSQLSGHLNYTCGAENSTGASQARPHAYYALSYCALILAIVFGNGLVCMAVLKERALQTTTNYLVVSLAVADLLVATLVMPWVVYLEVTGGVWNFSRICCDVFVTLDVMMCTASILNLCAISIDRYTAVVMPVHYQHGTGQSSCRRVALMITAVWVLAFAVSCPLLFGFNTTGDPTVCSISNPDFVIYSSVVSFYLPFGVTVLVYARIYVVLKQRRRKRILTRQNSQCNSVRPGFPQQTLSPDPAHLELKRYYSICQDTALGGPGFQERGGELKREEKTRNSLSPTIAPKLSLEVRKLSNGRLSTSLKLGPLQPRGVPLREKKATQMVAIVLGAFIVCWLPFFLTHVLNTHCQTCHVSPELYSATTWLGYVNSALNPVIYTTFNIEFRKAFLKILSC
#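 Agonist-mode cell screen: cells plated at 1500/well and incubated overnight at 37 °C, then exposed to library compounds for 90 min at 37 °C. Detection reagent was added for 30–60 min at room temperature, and luminescence was read.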
# D1 potentiator – enhances dopamine response at the human D1 receptor; P21728; HEK293 TREx D1 cells, calcium flux, dopamine EC20 potentiation; potentiation, % at 10 µM; 360,000 compounds, 0.036% hits; AID 504651; in the data active = potentiation above about 30%
# DRD3 antagonist – D3 dopamine receptor (human) antagonism; P35462; D3R cells, DiscoveRx beta-arrestin luminescence, antagonist mode; hits give low values; max response, negative = inhibition, %; 360,000 compounds, 2.5% hits; AID 652054; in the data active = max response below about -50%; inconclusive = no clear call, values can overlap the other calls
#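 Cells expressing the human receptor were seeded at 1500 cells/well, incubated overnight at 37 degrees C in 5% CO2, then exposed to library compounds with dopamine controls for 90 minutes at 37 degrees C before luminescent detection.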
# Hits are given with their value; i = inactive; ? = inconclusive; nt = not tested or not shown; ! = not active in a repeat.
SMILES,D1 antagonist,D1 ag,D3 ag,D1 potentiator,DRD3 antagonist
O=C(N/N=C/c1[nH]c2ccccc2c1Cl)c1cccc(Br)c1,i,i,i,i,i
O=C(NC12CC3CC(CC(C3)C1)C2)c1ccc([N+](=O)[O-])o1,-48,i,i,i,i
CCc1ccccc1NC(=O)C1COc2ccccc2C1 (configuration not stated),i,i,i,i,nt
O=C1CCCC(NCCCCCCNC2=C([N+](=O)[O-])C(=O)CCC2)=C1[N+](=O)[O-],-92,i,i,i,i
COc1ccc(-n2nc3c(c2NC(=O)C2CC2)CS(=O)C3)cc1 (configuration not stated),i,i,i,i,i
Cc1cccc(NS(=O)(=O)c2ccc3oc(=O)c4ncn(C)c4c3c2)c1C,i,i,42.2,i,nt
COc1cc(OC)c(C(=O)NCc2nc(-c3ccccc3)no2)cc1OC,i,i,i,i,nt
Cc1ccc(-n2c(=O)c3c(cnn3C)n(CC(=O)Nc3cc(C)ccc3C)c2=O)cc1,i,i,i,i,nt
COc1ccc(NCc2cc3cc4c(cc3n(CC(=O)Nc3ccc(F)cc3F)c2=O)OCO4)cc1,i,66.0,i,i,nt
COc1ccc(NC(=O)c2cc3c(-c4ccccc4F)nn(C)c3s2)c(OC)c1,i,i,41,i,nt
CCN1/C(=C/C(C)=C/c2sc3ccccc3[n+]2CC)Sc2ccccc21,i,i,i,i,-58.9!
CC(Oc1ccccc1Cl)C(=O)Nc1ccc(S(=O)(=O)N2CCOCC2)cc1 (configuration not stated),nt,nt,i,nt,i
CCOc1ccc(CNC(=O)CN2N=C(c3ccccc3)CCC2=O)cc1OC,i,i,49.5,i,nt
COc1ccc(CNC(=O)c2cc(=O)c3cc(C)ccc3o2)cc1,-36.2,i,i,i,i
CSc1ncc2c(n1)-c1ccccc1N(Cc1ccc(Cl)cc1)S2(=O)=O,i,i,i,i,nt
Cc1ccc(C)c(C(=O)N2CCC(c3nc4c(nnn4Cc4ccccc4)c(=O)[nH]3)CC2)c1,i,i,i,i,nt
O=C(Nc1ccc(F)cc1)C1CCN(c2nc3ccccc3nc2C(F)(F)F)CC1,i,i,i,i,nt
O=C(NN1C(=O)/C(=C/c2ccc(O)c(O)c2)SC1=S)c1ccccc1,i,i,i,i,-63.0
Cc1c(C(=O)Nc2cccc(C(F)(F)F)c2)sc2nc3n(c(=O)c12)CCCC3,i,36,i,i,nt
CNCC(O)CN(c1ccccc1)c1ccccc1 (configuration not stated),i,i,i,i,i
CC(=O)Oc1ccc(/C=C2/Oc3ccccc3C2=O)cc1,i,i,i,i,i
CCOC(=O)C1C(=O)OC(C)(C)C1C(CC)C(=O)c1c(C)cc(C)cc1C (configuration not stated),i,i,i,i,i
CCc1c(C(=O)NNC(=S)NCCc2ccccc2)csc1C,i,i,i,i,-65.5
Cc1cccc(C)c1-n1c(C)cc(/C=N/NC(N)=S)c1C,i,i,i,i,-83.9
CC1(C(=O)Nc2cccc(C(F)(F)F)c2)Cc2c(-c3ccc4c(c3)OCO4)ccnc2O1 (configuration not stated),nt,nt,i,nt,-59
SMILES,D1 antagonist,D1 ag,D3 ag,D1 potentiator,DRD3 antagonist
CN(C(=O)c1ccc(OC2CCN(CCc3ccccc3)CC2)cc1)C1CCOCC1,i,i,i,i,-83
CCCCCCCn1c(=O)c(C(=O)OC)c(N)c2ccccc21,i,42.4,i,i,i
O=C(CN1CCCCC1)N1c2ccccc2CCc2ccccc21,i,i,i,i,i
O=C1CS/C(=C\[N+](=O)[O-])N1c1ccccc1,i,i,i,i,-71
O=S(=O)(c1ccc(F)c(F)c1)N1CCN(Cc2ccc3c(c2)OCO3)CC1,i,i,i,i,i
COc1cc(OC)c2c(-c3ccccc3)cc(=O)oc2c1C(CC(=O)N1CCN(c2ccccc2)CC1)c1ccc(N(C)C)cc1 (configuration not stated),i,i,i,i,?
COc1ccc(CNC(=O)C2CCN(c3nnc(-n4c(C)ccc4C)s3)CC2)c(OC)c1,i,i,i,i,nt
COc1ccc(CN2[C@@H](CC(=O)O)c3cc(C(F)(F)F)ccc3S2(=O)=O)cc1,nt,nt,i,nt,i
O=C(c1ccc2c(c1)OCO2)C1CCCN(Cc2ccc3cccc(F)c3n2)C1 (configuration not stated),i,i,i,i,i
O=C1N(Cc2cccc(Cl)c2)C[C@@H]2C[C@@H](c3cccc4cccnc34)N3CCC[C@@]123,i,i,i,i,?
O=C(Cn1c(=O)oc2ccccc21)Nc1cccc(Cl)c1,i,i,i,i,i
CCCCCCc1cc2cc(-c3nnc(-c4ccccc4O)o3)c(=O)oc2cc1O,i,356,i,i,i
CC(=Nc1cccc(C)c1)c1sc2ccccc2c1O,i,i,i,i,i
Cc1ccc(S(=O)(=O)CCC(=O)OC(C)C(=O)NC2CCCCC2C)cc1 (configuration not stated),-42.2,i,i,i,i
Cc1noc(C)c1COC(=O)CCc1nc2ccccc2s1,-31.6,i,i,i,i
CC(C)C(=O)Nc1nnc(SCC(=O)Nc2ccc3c(c2)OCCO3)s1,i,i,i,i,i
COc1ccc(CNC(=O)CN2C(=O)COc3ccc(S(=O)(=O)N4CCCCCC4)cc32)cc1,i,i,i,i,nt
CCOC(=O)c1c(NC(=O)CC)sc2c1CCN(Cc1ccccc1)C2,i,i,i,i,i
COc1ccc(S(=O)(=O)Nc2cc3c(cc2NCc2ccccc2)n(C)c(=O)n3C)cc1OC,i,i,i,i,nt
Cc1nn(C(C)C(=O)NCC2CCCO2)c(=O)c2cc3occc3n12 (configuration not stated),-32.9,i,i,i,i
Fc1ccc(-[n+]2nc(Nc3ccccc3)sc2-c2c3ccccc3cc3ccccc23)cc1,i,i,i,i,-63
Cc1nc2nc(-c3ccc(Cl)cc3Cl)nn2c(C)c1CCC(=O)Nc1ccc(F)cc1,i,i,i,i,nt
CCS(=O)(=O)NCCc1csc(-c2cccnc2)n1,-36,i,i,i,i
O=C(C1CCC(CNS(=O)(=O)c2cccs2)CC1)N1CCN(c2ccc(Cl)cc2)CC1 (configuration not stated),i,i,41!,i,i
COc1ccc(-n2c(=O)c3c(c4cc(OC)ccc4n3C)n(C)c2=O)cc1,i,i,i,i,nt
SMILES,D1 antagonist,D1 ag,D3 ag,D1 potentiator,DRD3 antagonist
CCc1ccc(-c2nc(CN3CCC(C(=O)N4CCN(c5ccccn5)CC4)CC3)c(C)o2)cc1,-55,168,i,i,i
CCOC(=O)Cc1csc(NC(=O)c2ccc(S(=O)(=O)N3CCCCC3)cc2)n1,i,i,36.1,i,i
CCCSCCCNC(=O)c1ccc2nc(Cc3ccccc3)oc2c1,i,i,i,i,nt
COc1ccc2sc(N(Cc3cccnc3)C(=O)c3ccc4c(c3)OCCO4)nc2c1,i,i,i,i,nt
COc1ccc(CCNCC(O)COc2cccc(Br)c2)cc1 (configuration not stated),i,30,i,i,i
CCc1ccc(C(=O)COC(=O)c2cnc(C)cn2)cc1,-33,i,i,i,i
O=C(Nc1cccc(Br)c1)N1CCC(CN2CCCCCC2)CC1,i,i,i,i,nt
CCN(CC)S(=O)(=O)c1ccc(C(=O)NCCSc2c(-c3ccc(OC)cc3)[nH]c3ccccc23)cc1,i,i,i,i,nt
